# Assay results taken from PubChem BioAssay (Tox21).
# Results filed as inconclusive are left out. Entries that show only a call come without a potency. The source made the active and inactive calls. Calls follow the shape of the dose curve; as a rule, active = well fitted activation curve with a large enough effect in the repeat runs; inconclusive = weak or mixed curves; inactive = flat fitted curve, though single readings scatter. Non-standard residues stand in square brackets, D forms with d. Residues, ends and D or L forms follow the SMILES beside them. pGlu = O=C1CC[C@@H](C(=O)O)N1; Thz = O=C(O)[C@@H]1CSCN1
# Target: Nuclear receptor subfamily 1 group I member 2 (Homo sapiens) (UniProt O75469)
# Assay: Human pregnane X receptor (PXR) activation by small molecules, qHTS assay (AID 1346985); also: nearly all actives have a fitted effect of over 40% in size
# Conditions: DPX-2 HepG2 CYP3A4-luciferase, 24 h; series mostly up to 38.3 µM
# Text: National Center for Advancing Translational Sciences [NCATS]
# NIH Chemical Genomics Center [NCGC]
# U.S. Environmental Protection Agency [EPA]
# National Institutes of Environmental Health Sciences [NIEHS]
# National Toxicology Program [NTP]
# The Pregnane X receptor (PXR), a ligand activated nuclear receptor plays a critical role in the regulation of genes involved in drug metabolism and transporters. Activation of PXR may be involved in the unwanted adverse drug-drug interactions. […] Therefore, identification of compounds with the potential for PXR activation can be of importance in improving the efficacy of drugs with less toxicity and avoiding drug-drug interactions.
# DPX-2 (Puracyp, Inc.) cell lines, used for screening against human PXR activation has HepG2 cells co-transfected with a PXR response element and a luciferase construct containing CYP3A4 promoter. Increase in luciferase activity can be used to identify the compounds that activate the PXR pathway.
# DPX-2 cells were dispensed at 2,000 cells per well in 5uL of assay medium into white, solid-bottom 1536-well plates using a Multidrop Combi dispenser (Thermo Scientific). The assay plates were incubated at 37C for 5hr before transferring 23nL of test compounds dissolved in DMSO and positive control via Pintool station (Wako). The assay plates were incubated at 37C for 24hr. Then 5ul One-Glo assay reagent (Promega) was added to each plate by a Flying Reagent Dispenser (FRD, Aurora Discovery) and following 30 min incubation at room temperature, luciferase activity was quantified on a ViewLux plate reader (Perkin Elmer).
# Potency is read from the fitted curve at half-maximal effect.
row,SMILES,Potency
1,Cn1c(=O)c2c(ncn2CCOC(=O)C(C)(C)Oc2ccc(Cl)cc2)n(C)c1=O,inactive
2,CC(O)[C@@H]1NC(=O)[C@H](Cc2ccccc2)NC(=O)[C@H](C(C)O)NC(=O)[C@H](CCCCN)NC(=O)[C@H](Cc2c[nH]c3ccccc23)NC(=O)[C@H](Cc2ccccc2)NC(=O)[C@H](Cc2ccccc2)NC(=O)[C@H](CC(N)=O)NC(=O)[C@H](CCCCN)NC(=O)[C@@H](NC(=O)CNC(=O)[C@H](C)N)CSSC[C@@H](C(=O)O)NC(=O)[C@H](CO)NC1=O (stereo not given in full),inactive
3,CC(=O)Oc1c(C)cc(OCC(O)CNC(C)C)c(C)c1C (stereo not given),inactive
4,OCCO[C@@H]1[C@@H](O)[C@H](O)[C@@H](CO)O[C@@H]1O,inactive
5,CC(C)(S)[C@@H](N)C(=O)O,inactive
6,Nc1ccc(S(=O)(=O)Nc2ncccn2)cc1,inactive
7,CCCCC(=O)O[C@H]1CC[C@H]2[C@@H]3CCc4cc(O)ccc4[C@H]3CC[C@]12C,inactive
8,CC(C(=O)O)c1ccc(N2Cc3ccccc3C2=O)cc1 (stereo not given),inactive
9,Nc1nc2[nH]cc(CCc3ccc(C(=O)N[C@@H](CCC(=O)O)C(=O)O)cc3)c2c(=O)[nH]1,inactive
10,CC1=C(/C=C/C(C)=C/C=C/C(C)=C/C=C/C=C(C)/C=C/C=C(C)/C=C/C2=C(C)C[C@@H](O)CC2(C)C)C(C)(C)C[C@H](O)C1,inactive
11,CCCCCCCCCCCCCCCCCC(=O)OCC(C)O (stereo not given),inactive
12,COc1ccccc1N1CCN(CCCC(=O)c2ccc(F)cc2)CC1,7.94 µM (active)
13,CC(C)NCC(O)COc1ccccc1-n1cccc1 (stereo not given),inactive
14,O=C1CCC(=O)N1CO,inactive
15,CC1=C(/C=C/C(C)=C/C=C/C(C)=C/C=C/C=C(C)/C=C/C=C(C)/C=C/C2=C(C)C(=O)CCC2(C)C)C(C)(C)CCC1=O,inactive
16,O=C(O)c1ccc(NC(=O)[C@H](Cc2ccc(O)cc2)NC(=O)c2ccccc2)cc1,inactive
17,O=C1CC[C@@H](C(=O)N2CSC[C@H]2C(=O)O)N1 ([pGlu]-[Thz]-OH),inactive
18,Cc1cccc(Nc2ncccc2C(=O)O)c1C,inactive
19,CN=C1C=CC(=C(c2ccc(N(C)C)cc2)c2ccc(N(C)C)cc2)C=C1,inactive
20,CCOC(=O)C1=C[C@@H](OC(CC)CC)[C@H](NC(C)=O)[C@@H](N)C1,inactive

row,SMILES,Potency
1,CCCCC[C@H](O)/C=C/[C@H]1[C@H](O)CC(=O)[C@@H]1CCCCCCC(=O)O,inactive
2,O=C(CCCCCCCCCCCCC1CCCC1)Nc1ccc(S(=O)(=O)c2ccc(NC(=O)CCCCCCCCCCCCC3CCCC3)cc2)cc1,inactive
3,CC(C)=CCC/C(C)=C/C=C/C(C)=C/C=C/C(C)=C/C=C/C=C(C)/C=C/C=C(C)/C=C/C=C(\C)CCC=C(C)C,inactive
4,NC(=O)c1ccc[n+]([C@@H]2O[C@H](COP(=O)([O-])OP(=O)(O)OC[C@H]3O[C@@H](n4cnc5c(N)ncnc54)[C@H](O)[C@@H]3O)[C@@H](O)[C@H]2O)c1,inactive
5,CC(=O)O[C@]1(C(C)=O)CC[C@H]2[C@@H]3CCC4=CC(=O)CC[C@]4(C)[C@@]3(F)[C@@H](O)C[C@@]21C,inactive
6,CN(C)C=Nc1c(I)cc(I)c(CCC(=O)O)c1I,14.1 µM (active)
7,COc1ccc(-c2noc(CC(=O)O)c2-c2ccc(OC)cc2)cc1,inactive
8,O=C(COc1ccc(Cl)cc1)OCCNC12CC3CC(CC(C3)C1)C2,inactive
9,CC1=C[C@H](O)CC(C)(C)[C@H]1/C=C/C(C)=C/C=C/C(C)=C/C=C/C=C(C)/C=C/C=C(C)/C=C/C1=C(C)C[C@@H](O)CC1(C)C,inactive
10,CN(C)CC/C=C1/c2ccccc2CSc2ccccc21,inactive
11,CCN(CC)CCOCCOC(=O)C(CC)(CC)c1ccccc1,15.8 µM (active)
12,COc1ccc(C2(C#N)CCC(C(=O)O)CC2)cc1OC1CCCC1 (stereo not given),inactive
13,COC(=O)CCC[N+](C)(C)C,inactive
14,COc1ccc(CC2c3cc(OC)c(OC)cc3CC[N+]2(C)CCC(=O)OCCCCCOC(=O)CC[N+]2(C)CCc3cc(OC)c(OC)cc3C2Cc2ccc(OC)c(OC)c2)cc1OC (stereo not given),inactive
15,CC(=O)O[C@H]1C(=O)[C@@]2(C)[C@H]([C@H](OC(=O)c3ccccc3)[C@]3(O)C[C@H](OC(=O)[C@H](O)[C@@H](NC(=O)c4ccccc4)c4ccccc4)C(C)=C1C3(C)C)[C@]1(OC(C)=O)CO[C@@H]1C[C@@H]2O,15.8 µM (active)
16,CCCCC(=O)N(Cc1ccc(-c2ccccc2-c2nn[nH]n2)cc1)[C@@H](C(=O)O)C(C)C,inactive
17,C[C@@H]1C[C@H]2[C@@H]3CCC4=CC(=O)C=C[C@]4(C)[C@@]3(F)[C@@H](O)C[C@]2(C)[C@@]1(O)C(=O)COC(=O)c1cccc(S(=O)(=O)O)c1,inactive
18,CC(C)(CO)[C@@H](O)C(=O)NCCCC(=O)O,inactive
19,CC[C@H](C)[C@H]1O[C@]2(CC[C@@H]1C)C[C@@H]1C[C@@H](C/C=C(\C)[C@@H](O[C@H]3C[C@H](OC)[C@@H](O[C@H]4C[C@H](OC)[C@@H](O)[C@H](C)O4)[C@H](C)O3)[C@@H](C)/C=C/C=C3\CO[C@@H]4[C@H](O)C(C)=C[C@@H](C(=O)O1)[C@]34O)O2,inactive
20,O=C(Cc1cccs1)N[C@@H]1C(=O)N2C(C(=O)[O-])=C(C[n+]3ccccc3)CS[C@H]12,inactive
